Reference: PubChem BioAssay (NCATS)
Results filed as inconclusive are left out. Unmarked numbers belong to inactive results. Calls follow the shape of the dose curve; as a rule, active = well fitted inhibition curve with a large enough effect; inconclusive = small, poorly fitted or top-dose-only effect; inactive = flat fitted curve, though single readings scatter.

biological target: Calcium and integrin-binding protein 1 (Homo sapiens) (UniProt Q99828); assay: Primary qHTS for Identification of Calcium Integrin Binding Protein 1 (CIB1) Competitor (AID 1508620); conditions: CIB1-GST / FITC-alphaIIb peptide fluorescence polarization; series mostly up to 114 µM; activity change, negative = inhibition: at the top concentration;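 also: GST tagged CIB1 binding a fluorescein labelled alphaIIb integrin peptide tracer; top concentration of the series differs between compounds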
Sequence (Q99828 whole entry, looked up): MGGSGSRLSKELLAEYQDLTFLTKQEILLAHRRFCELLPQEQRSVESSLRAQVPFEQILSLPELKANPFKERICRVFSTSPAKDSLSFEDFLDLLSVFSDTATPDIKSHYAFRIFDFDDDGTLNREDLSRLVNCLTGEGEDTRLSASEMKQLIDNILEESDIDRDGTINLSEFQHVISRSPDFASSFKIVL
Method in brief: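 CIB1-GST (1 uM final) and compound incubated 15 min at room temperature before adding FITC-alphaIIb peptide tracer (100 nM final). Competition for binding read by fluorescence polarization (ex 480, em 540) after another 15 min at room temperature.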
% is scaled to controls: 0 for no effect and ±100 for the full control effect.

Compound	activity change, negative = inhibition
NC(=O)C1CCN(c2nc(-c3ccc(-c4ccccc4)cc3)cs2)CC1	2.07%
Nc1nnc(-c2ccc3ccccc3c2)o1	5.86%
O=c1c2[nH]c3ccsc3c2cnn1Cc1ccccc1F	1.08%
Cc1ccc(OCCn2c(CCNCC3CCCCC3)nc3ccccc32)cc1	-15.8%
O=C(CSc1nnc(-c2cccc([S+](=O)([O-])N3CCCC3)c2)n1-c1ccccc1)Nc1cccc(F)c1	3.76%
CCOC(=O)c1ccc(-n2cnc3c(c2=N)C(c2cccc(OC)c2)c2c(ccc4ccccc24)O3)cc1 (stereo not given)	15.9%
Nc1ccc2c(c1)C(=O)NS2(=O)=O	1.28%
Nc1cc(S(=O)(=O)N2CCN(S(=O)(=O)c3ccc4c(c3)OCCO4)CC2)ccn1	5.78%
FC(F)(F)c1cccc(N2CCN(C(=S)Nc3cccnc3)CC2)c1	0.253%
Cn1nnnc1Sc1ncnc2scc(-c3ccccc3[N+](=O)[O-])c12	1.22%
CC(=O)Nc1cccc([S+](=O)([O-])N2CCCN([S+](=O)([O-])c3cccc(NC(C)=O)c3)CC2)c1	-4.48%
COc1ccc(N2CCN(S(=O)(=O)c3ccc4c(c3)CC(=O)N4)CC2)cc1	3.12% [at 228 µM]
Cc1ccc(OCCn2c(CCNC(=O)c3ccc(C#N)cc3)nc3ccccc32)cc1	1.57%
COc1cc(OC)cc(C2=Nn3c(nnc3-c3ccccc3O)SC2)c1	-5.14%
Cc1cc2c(s1)c1cnn(Cc3ccc(F)c(F)c3)c(=O)c1n2C	3.79%
CC(C)(N)C(=O)Nc1ccc(Cl)cc1C(=O)c1ccc[nH]1	-0.117%
CC(=O)Nc1ccc(S(=O)(=O)Nc2cccc3cccnc23)cc1	4.04%
O=C(Nc1ccc(Cl)c(C(F)(F)F)c1)Nc1nnc(-c2cccnc2)s1	3.39%
COc1ccc(C2Nc3ccccc3C(=O)N2Cc2cccc(C(F)(F)F)c2)cc1COc1ccc(NC(C)=O)cc1 (stereo not given)	3.71%
Cc1ccc(OCCn2c(CCNC(=O)c3cccc(C)c3)nc3ccccc32)cc1	4.84%

Compound	activity change, negative = inhibition
CC(C)c1ccccc1-c1nc2c(c(NCc3ccc(-c4cccnc4)cc3)n1)CNC2	-1.1%
Cc1cc(NS(=O)(=O)c2ccc(NC(=O)Cc3ccc(Cl)c(C(F)(F)F)c3)cc2)no1	-11.6%
N#Cc1ccc(Nc2ncc(-c3cccc4ccccc34)o2)cc1	4.27%
Cc1ccc(OCCn2c(CCNC(=O)Cc3ccc(F)cc3F)nc3ccccc32)cc1	17.2%
N#Cc1nc(NC2CCCC2)c2ncn(-c3cc(F)cc(F)c3)c2n1	-1.93%
Cc1cc2c(s1)c1cnn(Cc3ccc(F)c(Cl)c3)c(=O)c1n2C	0.767%
Oc1ccc(CNc2ccc(C(F)(F)F)cc2Cl)c2cccnc12	-2.74%
Cc1cc2c(s1)c1cnn(Cc3cc(F)c(F)cc3F)c(=O)c1n2C	4.26%
Cc1nnc(-c2cnn(C)c2N)n1CCCc1ccccc1	1.86%
Cc1cc(C)nc(NC(=S)N2CC3CN(c4ccc(Cl)cc4C(F)(F)F)CC3C2)c1 (stereo not given)	1.57%
O=C(Nc1ccc(N2CCOCC2)nc1)c1cccs1	-3.64%
Cc1ccc(S(=O)(=O)N2CCN(c3nc(C#N)nc4ccccc34)CC2)cc1	4.07%
COc1cccc(C2c3c(ncn(-c4ccncc4)c3=N)Oc3ccc4ccccc4c32)c1 (stereo not given)	5.23%
Cc1cccc(-n2cnc3cc(C(=O)N4CCC(Br)CC4)ccc32)c1	-3.62%
CC(C)(C)OC(=O)N1CCN(c2cnc(NCc3ccc(-c4ccc(C#N)cc4)o3)nc2)CC1	-14%
N#Cc1ccc(C[C@H](C(=O)O)N2C(=O)c3ccc(C(=O)O)cc3C2=O)cc1	-0.401%
Cc1cc(NS(=O)(=O)c2ccc(NC(=O)Cc3ccc4ccccc4c3)cc2)no1	-13.9%
CN(Cc1ccco1)c1ncnc2ccc(-c3ccc4c(ccn4C)c3)cc12	-3.65%
O=C1Nc2cccc(Cl)c2/C1=C\c1cc(Cl)c(O)c(Cl)c1	-8.16%
O=S(=O)(c1ccc2c(c1)OCCO2)N1CCN(S(=O)(=O)c2ccc(Br)cc2F)CC1	-1.54%
